PABP FP inh: blocks human PABP binding to poly(A) RNA; fluorescence polarization; inhibition, % at 35 µM; 1% of 290,000 active;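 note: calls also rest on retests at 20 µM and on dose response follow-up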
NRP1-CendR mod: modulators of CendR peptide binding to human neuropilin-1; inhibition, % at 25 µM; FAM-RPARPAR peptide binding to NRP-1, fluorescence polarization; O14786; 0.85% of 360,000 active; AID 602438;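 active = inhibition or corrected inhibition above about 18%, plus a signal ratio from 0.5 to 1.5, limit read from the data, passing the limit was not always enough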
Target sequence (O14786 whole entry, looked up): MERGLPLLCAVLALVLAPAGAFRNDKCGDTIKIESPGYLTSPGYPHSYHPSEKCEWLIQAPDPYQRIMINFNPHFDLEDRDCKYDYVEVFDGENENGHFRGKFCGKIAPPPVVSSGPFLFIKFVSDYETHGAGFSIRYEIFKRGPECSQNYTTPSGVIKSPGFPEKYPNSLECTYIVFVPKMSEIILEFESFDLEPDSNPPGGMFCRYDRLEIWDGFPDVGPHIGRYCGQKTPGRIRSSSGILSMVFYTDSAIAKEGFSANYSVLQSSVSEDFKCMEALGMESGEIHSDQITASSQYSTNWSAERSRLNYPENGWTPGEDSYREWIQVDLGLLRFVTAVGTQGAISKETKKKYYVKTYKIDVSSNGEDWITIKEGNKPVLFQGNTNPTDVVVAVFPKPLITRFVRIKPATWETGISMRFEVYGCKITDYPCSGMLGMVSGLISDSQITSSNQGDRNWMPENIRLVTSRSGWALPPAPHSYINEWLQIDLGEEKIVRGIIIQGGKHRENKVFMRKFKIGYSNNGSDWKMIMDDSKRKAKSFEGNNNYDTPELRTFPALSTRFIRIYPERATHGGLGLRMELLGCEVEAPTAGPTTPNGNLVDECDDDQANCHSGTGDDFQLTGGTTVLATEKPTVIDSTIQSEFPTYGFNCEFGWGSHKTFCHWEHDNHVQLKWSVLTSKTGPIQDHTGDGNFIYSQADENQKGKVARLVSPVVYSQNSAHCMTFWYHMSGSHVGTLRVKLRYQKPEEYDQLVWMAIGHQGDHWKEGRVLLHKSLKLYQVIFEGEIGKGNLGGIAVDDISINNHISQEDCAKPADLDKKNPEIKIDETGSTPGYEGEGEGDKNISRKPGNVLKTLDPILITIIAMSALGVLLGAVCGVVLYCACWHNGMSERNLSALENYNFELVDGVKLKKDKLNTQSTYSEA
MLLE-PAM2 inh: blocks PAM2 peptide binding to the PABP1 MLLE domain; P11940; GST-MLLE / FITC-PAM2 fluorescence polarization; inhibition, % at 20 µM; 0.36% of 360,000 active; in the data active = inhibition above about 35%, passing the limit was not always enough
eIF4H FP inh: inhibitors of RNA binding by human eIF4H. 0.94% of 290,000 active. AID 2012. eIF4H fluorescence polarization binding assay. inhibition, % at 35 µM;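 note: calls also rest on retests at 20 µM and on dose response follow-up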
A number is an active result; – = inactive; ? = inconclusive; · = not tested or not shown; + = active, no number; ! = a repeat was not active. Rows were chosen to be rich in hits. Some 2.1% of all compounds tested hit in one or more screens of this group. Unless noted, the rule behind the calls is not given here.

SMILES	PABP FP inh	NRP1-CendR mod	MLLE-PAM2 inh	eIF4H FP inh
CCOc1ccc(CCNC(=O)c2nccnc2C(=O)O)cc1OCC	–	–	–	–
COc1ccc(C2C(C#N)=C(N)SC(N)=C2C#N)cc1OC	?	–	–	?
CN1/C(=C\C=C(/C#N)C(=O)Nc2ccccc2F)C(C)(C)c2ccccc21	7.9	–	–	–
c1ccc(-c2nnc3n2-c2ccccc2SC3)cc1	–	–	–	–
O=[N+]([O-])c1ccc(N=Cc2sc3ccccc3c2O)cc1	–	–	–	–
Cc1ccc(C)c(NS(=O)(=O)c2cc(C(=O)NCc3ccncc3)ccc2C)c1	–	–	–	–
CN(C)CCCNCCCNC(=O)c1ccccn1	–	–	–	–
Cc1cccc(S(=O)(=O)c2c(N)n(/N=C/c3ccco3)c3nc4ccccc4nc23)c1	–	–	–	–
CCOC(=O)C1=C(CSc2nc(-c3ccncc3)ccc2C#N)OC(N)=C(C#N)C1c1cccnc1 (stereo not drawn)	119.0	–	–	119.5
Cc1ccccc1-n1c(SC/C(O)=C(\C#N)c2nc3ccccc3[nH]2)nnc1-c1ccncc1	–	–	–	–
Cn1nc(C(=O)NCC(c2cccs2)N2CCOCC2)c2ccccc2c1=O (stereo not drawn)	·	27	–	·
O=C(O)c1cccc2c1Cc1cc(Cl)ccc1-2	·	25	–	·
COc1ccc(C)cc1-n1nnnc1SC(C)C(=O)NC1CCCC1 (stereo not drawn)	·	–	–	·
O=C1CCCC(O)=C1N=Nc1ccc(C(=O)O)cc1	79	–	–	102
Cc1ccc(S(=O)(=O)/N=C2\C=C(NS(=O)(=O)c3ccccc3)C(=O)c3ccccc32)c(C)c1	·	–	–	·
COc1ccc(CCN(C)C(=O)/C=C/c2c(Cl)nc3ccccn23)cc1OC	–	–	–	–
Oc1ccc(/C=N/n2cc(-c3ccccc3)[nH]c2=S)cc1	–	–	43	–
CN1C(=O)[C@H]2[C@@H](/C=C/c3ccccc3)N3C(=O)CN(Cc4ccccn4)C(=O)[C@@]3(Cc3ccccc3)[C@H]2C1=O	·	29	–	·
CCCCCCCCN1C(=O)[C@H](CC(=O)NCc2ccccc2)C[C@@]2(C(=O)OC)CC(C)(C)CC=C12	·	–	·	·
O=C(O)CSc1cc(NS(=O)(=O)c2cccc([N+](=O)[O-])c2)c2ccccc2c1O	–	–	43.5	–
O=[N+]([O-])c1ccc(N2CCN(Cc3ccccc3)CC2)c(S(=O)(=O)N2CCOCC2)c1	–	30	–	–
c1ccc(-c2ccnc3nc(N4CCN(c5ccccc5)CC4)nn23)cc1	–	–	–	–
Cn1c(=O)oc2cc(S(=O)(=O)NCc3ccncc3)ccc21	67	–	–	72
O=C(N/N=C/C=C\c1ccco1)c1ccccn1	44	–	–	75
O=C(CC1SC(N2CCOCC2)=NC1=O)Nc1ccccc1Cl (stereo not drawn)	·	–	–	·
SMILES	PABP FP inh	NRP1-CendR mod	MLLE-PAM2 inh	eIF4H FP inh
Nc1nc(SCC(=O)Nc2cccc(F)c2)n[nH]1	·	–	–	·
CCCCOc1ccc(/C=C2/Sc3ccccc3C2=O)cc1	–	35	–	–
CCN(CC)C(=O)CC(c1cc(OC)c(OC)c(OC)c1)c1c(OC)cc(OC)c2c(-c3ccccc3)cc(=O)oc12 (stereo not drawn)	46	–	–	103
CC(C)CNc1oc(-c2ccco2)nc1C#N	–	22	–	–
C/C(=N\N=C1\NC(=O)C(CC(=O)Nc2ccc(Cl)cc2)S1)c1ccco1 (stereo not drawn)	56	–	–	–
Cc1ccc(NC2=CC(=O)CCC2)cc1C	–	46.3	–	–
COC(=O)c1ccc(CNC(=O)CCc2c[nH]c3ccccc23)cc1	–	–	–	–
Cc1ccc(-c2cc(-c3ccccc3)c3c(N)c(S(C)(=O)=O)sc3n2)cc1	125	–	–	105
COc1ccc(NS(=O)(=O)c2cccc(NC(=O)CCC(=O)c3ccc(Cl)cc3)c2)cc1	–	–	–	+
COc1cc(NC(=O)C2CC(=O)N(CCc3ccc(F)cc3)C2)cc(OC)c1OC (stereo not drawn)	–	–	–	–
CCCCn1c(=NC(=O)c2ccc3c(c2)OCO3)c(C#N)cc2c(=O)n3cccc(C)c3nc21	58.3	–	–	81.0
Oc1cccc(C=Nc2cccc3ccccc23)c1O	41.9	–	–	64.7
O=C(N/N=C/c1ccc(-c2ccc(Cl)c(C(=O)O)c2)o1)c1cc2c(ccc3ccccc32)o1	76.1	–	–	76.5
CC1Cc2ccccc2N1C(=O)CN1C(=O)NC(C)(c2ccc3c(c2)OCCO3)C1=O (stereo not drawn)	54	–	–	0.5
O=C(O/N=C1\C(=O)N(c2ccccc2)c2ccccc21)C1CC1	–	–	–	+
Cc1cc(C)c(NC(=O)C2CCCN2CCOC(=O)c2ccccc2)c(C)c1 (stereo not drawn)	–	–	–	–
CCc1ccc(CN(C)C(=O)c2cc(COc3ccc(-n4cncn4)cc3)on2)cc1	–	–	–	–
COc1cc([N+](=O)[O-])ccc1NC(=O)CCCOc1ccc(C)cc1	–	–	–	–
COCCOC1CCN(C(=O)c2cc(COc3ccc(F)cc3F)on2)CC1	–	–	–	–
O=C(CC1OC(=O)c2ccccc21)NNC(=O)c1ccc(F)cc1 (stereo not drawn)	·	–	–	·
CCN(CC)S(=O)(=O)c1ccc(N=NC2=C(O)CCCC2=O)cc1	–	26	–	–
CCCOc1cccc(C(=O)NC(=S)Nc2ccccc2)c1	–	–	–	–
Cc1cc(C)c(NC(=O)C2CCCN2CCOC(=O)c2cccc([N+](=O)[O-])c2)c(C)c1 (stereo not drawn)	67	–	–	+
COCc1cc(C)c(C#N)c(=S)[nH]1	–	–	37	–
COc1ccccc1-c1noc2c1C(=O)N(Cc1cn(-c3ccccc3)nn1)CC2	·	–	–	·
SMILES	PABP FP inh	NRP1-CendR mod	MLLE-PAM2 inh	eIF4H FP inh
CCn1c(=O)c(C(C)=O)nc2ccccc21	–	–	–	–
CCOc1ccccc1-c1nc(-c2cc3ccccc3nc2OC)no1	–	–	–	54
CCOc1ccc(CCNC(=O)C2(c3ccccc3)CC2)cc1OCC	–	20	–	–
CC(=O)N1CCN(C(=O)c2cc(=O)c3ccccc3o2)CC1	–	–	–	–
CCCCCc1c(-c2cccc(F)c2)ncn1CCc1ccccc1OC	·	–	·	·
CCN(CC)C(=O)CC(c1cc(OC)c(OC)c(OC)c1)c1c(OC)cc(OC)c2ccc(=O)oc12 (stereo not drawn)	–	–	–	–
Cc1onc(-c2ccc(Cl)cc2)c1-c1ccnn1S(=O)(=O)c1cccc(C(F)(F)F)c1	–	–	–	–
COC(=O)c1cc(C)sc1NC(=O)CN1CCN(C(=O)C2CCCO2)CC1 (stereo not drawn)	–	–	–	–
CC(=O)NC(c1ccc(F)c(F)c1)c1nc(-c2ccc(C)c(C)c2)cs1 (stereo not drawn)	·	–	–	·
COc1ccc(C(=O)Nc2ccc(NC(=O)c3ccccc3)cc2)cc1S(=O)(=O)N1CCOCC1	–	–	–	–
Cc1cc(NC(=O)CN(C)CC(=O)Nc2ccc(Cl)c(C(F)(F)F)c2)no1	·	–	–	·
COC(=O)c1ccccc1CSc1nsc(/C=C/N(C)C)c1C#N	+	–	–	–
Cc1ccc(-c2ccc(SCC(=O)NC3CCCCC3)nn2)cc1	–	–	–	–
COc1cc(/C=N/N=C2/C(=O)Nc3ccccc32)cc(OC)c1O	–	25	–	–
O=c1c2ccccc2nc2n1C(CSc1ccc(F)cc1)CS2 (stereo not drawn)	–	29	–	–
Cc1cccc(S(=O)(=O)C(C#N)c2nc3ccccc3nc2N2CC(C)OC(C)C2)c1 (stereo not drawn)	–	–	–	–
O=C(NCC(=O)N1CCN(c2ccccc2O)CC1)c1ccc(Br)o1	·	–	–	·
COc1ccc(NC(=O)CCCN2C(=O)C3CC=CCC3C2=O)cc1 (stereo not drawn)	–	–	–	–
